Measured values published in PubChem BioAssay (NCI).
Compounds without any hit were thinned out: in the full panel of roughly 79,000, 15% have a hit. Unmarked numbers belong to inactive results. The source made the active and inactive calls. No stated cut-off is given here; in the data, active means growth inhibition above about 70%; inactive means the rest.

Assays:
[1] = NCI Yeast Anticancer Drug Screen. Data for the rad50 strain (AID 155);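 further: 0% = growth of vehicle-only cultures of the same strain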; conditions: S. cerevisiae rad50 strain growth inhibition, stronger effect = higher value
Method in brief: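 Genetically altered yeast (DNA repair pathway); compound treatment; growth inhibition vs vehicle ctrl.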

[2] = NCI Yeast Anticancer Drug Screen. Data for the mec2-1 strain (AID 157); conditions: S. cerevisiae mec2-1 strain, stronger effect = higher value
Method in brief: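 Mutant yeast (mec2-1) grown with compound; growth inhibition relative to vehicle control reported.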

[3] = NCI Yeast Anticancer Drug Screen. Data for the sgs1 mgt1 strain (AID 161);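 further: 0% = growth of cultures given vehicle only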; conditions: S. cerevisiae sgs1 mgt1 strain, stronger effect = higher value
Method in brief: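 Compounds are added to genetically altered yeast, and growth is compared with cultures given vehicle alone to give percent inhibition.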

[4] = NCI Yeast Anticancer Drug Screen. Data for the cln2 rad14 strain (AID 165);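 further: 0% = growth equal to vehicle treated cultures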; conditions: S. cerevisiae cln2 rad14 strain, stronger effect = higher value
Method in brief: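 Readout is yeast growth inhibition versus vehicle-treated controls, using a strain with cln2 and rad14 alterations exposed to compound.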

[5] = NCI Yeast Anticancer Drug Screen. Data for the bub3 strain (AID 167); conditions: S. cerevisiae bub3 mutant strain, stronger effect = higher value
Method in brief: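 Yeast carrying a defined mutation is treated with each compound, and growth is compared with that of vehicle-exposed cells to give inhibition.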

[6] = NCI Yeast Anticancer Drug Screen. Data for the mlh1 rad18 strain (AID 175); conditions: S. cerevisiae mlh1 rad18 strain growth inhibition, stronger effect = higher value
Method in brief: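 Genetically defined yeast (DNA repair-deficient) exposed to compounds; growth inhibition determined relative to vehicle.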

[7] = at 5.0 µM (retest, dose inferred, filed as 0.5)
[8] = at 50.0 µM (retest, dose inferred, filed as 5.0)

SMILES	growth inhibition [1, 7]	growth inhibition [1, 8]	growth inhibition ([1]; at 50.0 µM)	growth inhibition [2, 7]	growth inhibition [2, 8]	growth inhibition ([2]; at 50.0 µM)	growth inhibition [3, 7]	growth inhibition [3, 8]	growth inhibition ([3]; at 50.0 µM)	growth inhibition [4, 7]	growth inhibition [4, 8]	growth inhibition ([4]; at 50.0 µM)	growth inhibition [5, 7]	growth inhibition [5, 8]	growth inhibition ([5]; at 50.0 µM)	growth inhibition [6, 7]	growth inhibition [6, 8]	growth inhibition ([6]; at 50.0 µM)
Cc1cc(=O)[nH]c2cc3oc4ccccc4c3cc12	30%	94% (active)	95.2% (active)	-5%	39%	32.4%	11%	40%	17.6%	9%	36%	68.1%	-13%	45%	81% (active)	23%	80% (active)	78.9% (active)
Cc1ccc(C(Cl)(c2ccc(C)cc2)c2ccc(C)cc2)cc1	3%	90% (active)	67.5%	39%	93% (active)	93.1% (active)	-3%	93% (active)	97.5% (active)	-2%	90% (active)	94.5% (active)	87% (active)	92% (active)	97.2% (active)	11%	91% (active)	92.2% (active)
NC(=S)C(=S)N/C=C/c1nc2ccccc2[nH]c1=O	-19%	98% (active)	89.8% (active)	-25%	99% (active)	92.7% (active)	-13%	97% (active)	91.7% (active)	-11%	98% (active)	89.3% (active)	-7%	99% (active)	90.7% (active)	-6%	98% (active)	89.4% (active)
CCN(CC)CCC(=O)/C=C/c1ccc(C)cc1	4%	97% (active)	57.4%	9%	99% (active)	10.9%	4%	99% (active)	18.6%	3%	97% (active)	50%	7%	99% (active)	15.1%	6%	99% (active)	24.1%
COc1ccc(-n2c3c(c4c(N)ncnc42)CCCC3)cc1	-2%	-4%	-21.3%	-12%	-3%	-7.3%	11%	-3%	-13%	-11%	43%	-33%	-2%	-13%	-69.2%	2%	-13%	-16.4%
CC(=O)OCc1ccc([N+](=O)[O-])o1	2%	78% (active)	96.3% (active)	-7%	22%	98.3% (active)	3%	67%	64.3%	0%	96% (active)	98.2% (active)	-2%	73% (active)	98.9% (active)	1%	86% (active)	98% (active)
NC1=NOC(=O)C1Cc1ccccc1 (stereo not given)	-2%	-1%	2.3%	0%	-4%	8%	-1%	-2%	1.8%	-7%	-4%	76.8% (active)	2%	-3%	-6.95%	-2%	-2%	15.6%
C=CCC1(OC(C)=O)CC2C(=O)C(=O)C(C1)N2OC(=O)c1ccccc1 (stereo not given)	20%	95% (active)	99% (active)	13%	96% (active)	99.1% (active)	22%	99% (active)	99.3% (active)	9%	94% (active)	98.3% (active)	-1%	93% (active)	98% (active)	10%	98% (active)	98.7% (active)
NCCNCCNCc1c2ccccc2c(CNCCNCCN)c2ccccc12	13%	13%	36.2%	-3%	-3%	90.9% (active)	0%	0%	90.9% (active)	5%	5%	89.7% (active)	7%	7%	43.8%	17%	17%	90.8% (active)
CN1CCN(C2=C(Cl)C3(OCCS3)C(F)(F)C2(F)F)CC1 (stereo not given)	-1%	-42%	34.1%	26%	53%	34.2%	15%	58%	53.7%	1%	29%	49.2%	5%	22%	39.9%	20%	68%	48.1%
COc1ccc(C2=C(Cl)C(=O)N(c3ccc(C)cc3)C(=O)C2(Cl)Cl)cc1	14%	59%	83.3% (active)	-2%	36%	96.8% (active)	24%	83% (active)	94.2% (active)	1%	19%	54.3%	-7%	22%	76.3% (active)	12%	33%	94% (active)
NC(Cc1ccc(O)cc1O)C(=O)O (stereo not given)	0%	2%	7.7%	0%	-1%	31%	-1%	-4%	-7%	2%	-2%	74.9% (active)	5%	-4%	3.55%	-1%	-1%	16.4%
CSc1cc2c(cc1N)Cc1cc(F)ccc1-2	4%	73% (active)	98.3% (active)	-1%	78% (active)	98.2% (active)	0%	85% (active)	98.5% (active)	-10%	93% (active)	97.2% (active)	-3%	84% (active)	98% (active)	-2%	82% (active)	98.5% (active)
CCCCCCCn1ccnc1NCCCCCCCCCCNc1nccn1CCCCCCC	-3%	98% (active)	99.3% (active)	-5%	98% (active)	99.6% (active)	-6%	99% (active)	47.4%	-4%	98% (active)	93.9% (active)	1%	98% (active)	94.5% (active)	-1%	98% (active)	98.9% (active)
CCOC(=O)c1sc2c(c1O)c(=O)n(-c1ccccc1)c(=S)n2-c1ccccc1	84% (active)	98% (active)	95.7% (active)	90% (active)	98% (active)	95.8% (active)	83% (active)	98% (active)	95.5% (active)	86% (active)	98% (active)	85.3% (active)	47%	97% (active)	95.2% (active)	92% (active)	98% (active)	95% (active)
COc1ccc(NC(=O)C(Cc2ccccc2)NC(C)=O)cc1 (stereo not given)	9%	7%	48.6%	1%	-9%	-5.75%	-12%	-14%	3.15%	-5%	1%	-55.5%	-4%	-2%	9.7%	-1%	-25%	6.2%
COC(=O)CCN1c2ccccc2Sc2ccccc21	-14%	38%	48.8%	-23%	21%	23.1%	-13%	30%	47.5%	31%	42%	23.4%	16%	62%	12.1%	-15%	49%	64.7%
ONC(=Nc1ccccc1)c1ccccc1	-137%	73% (active)	95.4% (active)	-42%	47%	98.3% (active)	-55%	78% (active)	96.3% (active)	-58%	86% (active)	96.6% (active)	-66%	35%	95.2% (active)	-120%	75% (active)	97.9% (active)
c1cnc2ccc3c4cccnc4ccc3c2c1	12%	95% (active)	96.8% (active)	0%	75% (active)	75% (active)	7%	81% (active)	61.3%	-17%	67%	59.5%	2%	66%	75.8% (active)	1%	89% (active)	80.4% (active)
CN/N=C(\C)C(CN1CCCCC1)C(C1=C(O)c2ccccc2OC1)c1ccccc1 (stereo not given)	25%	25%	69.8%	25%	25%	57.6%	9%	9%	78.7% (active)	-1%	-1%	66.7%	10%	10%	67.7%	25%	25%	72% (active)
